Laboratory results taken from PubChem BioAssay (EPA / NIEHS).
Records with an inconclusive call do not appear. Active and inactive are the calls of the source. Rule for the calls: active = hit-call score of the fitted dose curve at least 0.9, where 1 is the maximum; inconclusive = response in the unintended direction; inactive = score below 0.9.

Each compound was assayed against human Acetylcholinesterase (AChE), ACHE (gene 43) (UniProt P22303) (assay: NVS_ENZ_hAChE: NovaScreen (NVS) Enzymatic Assay for human Acetylcholinesterase (AChE) (AID 2283129)).
Chain of human Acetylcholinesterase (AChE), ACHE (gene 43) (P22303 whole entry, looked up): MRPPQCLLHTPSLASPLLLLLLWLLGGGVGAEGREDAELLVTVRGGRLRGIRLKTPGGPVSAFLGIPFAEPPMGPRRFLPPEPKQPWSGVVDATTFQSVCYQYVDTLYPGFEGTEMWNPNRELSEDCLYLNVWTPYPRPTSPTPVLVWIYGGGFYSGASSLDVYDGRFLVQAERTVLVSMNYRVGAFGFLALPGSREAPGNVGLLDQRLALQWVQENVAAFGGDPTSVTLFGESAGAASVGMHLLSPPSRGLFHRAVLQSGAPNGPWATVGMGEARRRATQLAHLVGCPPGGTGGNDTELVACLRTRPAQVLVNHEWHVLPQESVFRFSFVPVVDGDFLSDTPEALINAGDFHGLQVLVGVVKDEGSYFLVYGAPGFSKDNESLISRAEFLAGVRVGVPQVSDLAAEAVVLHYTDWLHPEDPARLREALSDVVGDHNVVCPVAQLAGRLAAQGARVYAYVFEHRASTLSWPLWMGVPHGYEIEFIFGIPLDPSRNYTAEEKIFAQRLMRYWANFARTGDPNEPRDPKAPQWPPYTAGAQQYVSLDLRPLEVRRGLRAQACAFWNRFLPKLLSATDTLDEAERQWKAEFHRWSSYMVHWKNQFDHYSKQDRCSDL
How it was run: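 Cell-free colorimetric enzyme-activity assay; compounds read 0.33 hour after dosing, loss of signal vs DMSO baseline. Primary screen in duplicate at 25 uM single concentration, with active compounds retested in concentration series.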

| SMILES | outcome | AC50 |
| --- | --- | --- |
| CS(=O)(=O)c1ccc([C@@H](C[C@H]2CCC(=O)C2)C(=O)Nc2cnccn2)cc1Cl | inactive | – |
| CCCCCCC(CCCCCCCCCCC(=O)OCC(COC(C)=O)OC(C)=O)OC(C)=O (centres undefined) | inactive | – |
| CN(C)C(=O)NC1(c2ccccc2)CCN(CCC[C@]2(c3ccc(Cl)c(Cl)c3)CCCN(C(=O)c3ccccc3)C2)CC1 | – | 5.13 µM (active) |
| c1ccc2c(c1)Cc1ccccc1-2 | inactive | – |
| NCc1cccc(C2CCN(C(=O)c3ccc(C#Cc4ccccc4F)o3)CC2)c1 | – | 25 µM (active) |
| O=c1[nH]c2ccc(S(=O)CCN3CCC(Cc4ccc(F)cc4)CC3)cc2o1 (centres undefined) | – | 3.71 µM (active) |
| NC(=O)N(O)[C@@H]1C=C[C@H](Oc2cccc(Oc3ccc(F)cc3)c2)C1 | inactive | – |
| CNS(=O)(=O)c1cc(C(=O)N2CCC(CCN3C4CCC3CC(n3c(C)nc5ccccc53)C4)(c3cccc(F)c3)CC2)c(Cl)cc1F (centres undefined) | inactive | – |
| O=C(c1ccc(OCCN2CCCCC2)cc1)c1c(-c2ccc(O)cc2)sc2cc(O)ccc12 | – | 0.0103 µM (active) |
| COc1ccc2cc(S(=O)(=O)N[C@H](CC(=O)N[C@H](Cc3ccc(CN4[C@H](C)CCC[C@@H]4C)cc3)C(=O)N(C)C(C)C)c3ccc4c(c3)OCO4)ccc2c1 | inactive | – |
| CC/C(=C(\c1ccccc1)c1ccc(OCCN(C)C)cc1)c1ccccc1 | – | 17 µM (active) |
| O=C1c2c(O)cccc2Cc2cccc(O)c21 | – | 0.484 µM (active) |
| Cc1cc(CCN2CCN(c3nsc4ccccc34)CC2)cc2c1NC(=O)CC2(C)C | inactive | – |
| Cn1c(=O)cc(Oc2ccc(F)cc2F)c2cnc(NCC(C)(C)O)nc21 | – | 17.3 µM (active) |
| CS(=O)(=O)c1ccc([C@@H](CC2CCCC2)C(=O)Nc2cnccn2)cc1Cl | inactive | – |
| CCOC(=O)O[C@H](C)OC(=O)c1ccc2c(c1)cc(C(=O)NC1CCN(C(C)C)CC1)n2Cc1cc(-c2ccc(Cl)s2)on1 | – | 5.36 µM (active) |
| CCN(C(=O)c1cc(C)cc(OC[C@H](C)Nc2ccncc2)c1)C(C)C | – | 6.7 µM (active) |
| Clc1cc(Cl)c2c(c1)N=C1CCCCCN1C2 | – | 0.351 µM (active) |
| COc1cccc(-c2ccc(/C=C\CN3CCCCCC3)cc2Cl)c1 | – | 22.6 µM (active) |
| CCCCC(CC)COC(=O)CCCCCCCC(=O)OCC(CC)CCCC (centres undefined) | inactive | – |
| O=C(O)Cc1cc(I)c(Oc2cc(I)c(O)c(I)c2)c(I)c1 | – | 2.92 µM (active) |
| O=C(OC[C@H]1O[C@@H](OC(=O)c2cc(O)c(O)c(OC(=O)c3cc(O)c(O)c(O)c3)c2)[C@H](OC(=O)c2cc(O)c(O)c(OC(=O)c3cc(O)c(O)c(O)c3)c2)[C@@H](OC(=O)c2cc(O)c(O)c(OC(=O)c3cc(O)c(O)c(O)c3)c2)[C@@H]1OC(=O)c1cc(O)c(O)c(OC(=O)c2cc(O)c(O)c(O)c2)c1)c1cc(O)c(O)c(OC(=O)c2cc(O)c(O)c(O)c2)c1 | – | 0.644 µM (active) |
| N=C(N)c1ccc(OCCCCCOc2ccc(C(=N)N)cc2)cc1 | – | 19.3 µM (active) |
| Nc1ccc2c(c1)C(=O)c1ccccc1C2=O | inactive | – |
| O=C1c2ccccc2C(=O)N1CCc1noc(-c2ccc(CN3CCCCCC3)s2)n1 | – | 13.8 µM (active) |
| COCCOc1cc2cc(C(=O)NC3CCN(C(C)C)CC3)n(CC(=O)Nc3ccc(Cl)cn3)c2cn1 | – | 29 µM (active) |
| COc1ccc(-n2nc(C(F)F)cc2-c2ccc(S(C)=O)cc2)cc1 (centres undefined) | inactive | – |
| C[C@]12CC[C@@H]3c4ccc(O)cc4C[C@@H](CCCCCCCCCS(=O)CCCC(F)(F)C(F)(F)F)[C@H]3[C@@H]1CC[C@@H]2O (some centres undefined) | inactive | – |
| CCOC(=O)CCC(=O)OCC | inactive | – |
